Source: PubChem BioAssay
Compounds with a hit are over-represented: about 2.8% of the library has one in this group of screens.
POLH inh: blocks human DNA polymerase eta activity; Q9Y253; recombinant Pol eta, fluorescent DNA replication assay; Potency, µM (titrated, usually from 114 µM), inactives show at the top dose activity change, negative = inhibition, most hits filed as inhibitors; actives 1.2% (n = 390,000); AID 588591; further: potency means the concentration at half of the fitted maximal effect; on the % scale 0 is the no-effect control and ±100 the full control effect
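Pol eta at 10 nM preincubated with compounds 15 min at room temperature; reaction started with fluorescent substrate (50 nM final) and read kinetically at 0 and 10 min.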
POLB inh: DNA polymerase beta (human) inhibition. AID 485314. P06746. actives 1.3% (n = 340,000). Potency, µM (doses to about 114 µM), for the others: at the top dose activity change, negative = inhibition, hits mostly inhibitors. Pol beta primer extension/strand displacement, fluorescence kinetic; further: potency means the concentration at half of the fitted maximal effect; on the % scale 0 is the no-effect control and ±100 the full control effect
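Values derive from four-parameter Hill fits of normalized kinetic data: reads at 0 and 10 min following addition of 50 nM substrate to 10 nM Pol beta preincubated 15 min with compound.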
POLK inh: DNA polymerase kappa (human) inhibition | purified Pol kappa, fluorescent DNA synthesis assay, 10 min | actives 0.53% (n = 400,000) | Q9UBT6 | Potency, µM (titrated, usually from 107 µM), for inactives: at the top dose activity, negative = inhibition, hits mostly inhibitors | AID 588579; further: potency means the concentration at half of the fitted maximal effect; on the % scale 0 is the no-effect control and ±100 the full control effect
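Readout: fluorescence, taken kinetically at 0 and 10 min. Conditions: 10 nM Pol kappa, 15 min RT compound preincubation, 50 nM substrate final. Controls: enzyme-free buffer wells.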
WRN helicase inh: blocks human WRN helicase; Potency, µM (series often up to 114 µM), for inactives: at the top dose activity change, negative = inhibition, usual class: inhibitors; actives 0.46% (n = 360,000); WRN helicase unwinding, fluorescent forked duplex, kinetic; further: potency means the concentration at half of the fitted maximal effect; on the % scale 0 is the no-effect control and ±100 the full control effect; nearly all actives have a fitted effect of over 55% in size
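Kinetic red-fluorescence monitoring (525/598 nm) tracks WRN helicase activity after 100 nM fluorophore-quencher forked duplex and 2 mM ATP are added to 20 nM enzyme pretreated 15 min at room temperature with compound.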
POLI inh: blocks human DNA polymerase iota activity. Pol iota fluorescent replication assay, 10 min. actives 1% (n = 390,000). AID 588590. Q9UNA4. Potency, µM (series often up to 115 µM), for the others: top-dose activity, negative = inhibition, most hits filed as inhibitors; further: potency means the concentration at half of the fitted maximal effect
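Fluorescent replication assay read twice, at 0 min and 10 min after adding 50 nM (final) substrate. Enzyme (10 nM) and compounds were first incubated 15 min at room temperature; enzyme-free buffer wells were negative controls.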
PI5P4K alpha inh: PI5P4K alpha (human) kinase inhibition; P48426; PI5P4Kalpha enzyme, ADP-Glo luminescence, 60 min; active compounds read low; max response, %; actives 1.2% (n = 330,000); AID 652105; active means max response of -50% or lower; inconclusive means between -30% and -50%; inactive means -30% or higher; further: value at the top dose of about 77 µM; on the % scale 0 is the no-effect control and ±100 the full control effect
Target sequence (P48426 whole entry, looked up): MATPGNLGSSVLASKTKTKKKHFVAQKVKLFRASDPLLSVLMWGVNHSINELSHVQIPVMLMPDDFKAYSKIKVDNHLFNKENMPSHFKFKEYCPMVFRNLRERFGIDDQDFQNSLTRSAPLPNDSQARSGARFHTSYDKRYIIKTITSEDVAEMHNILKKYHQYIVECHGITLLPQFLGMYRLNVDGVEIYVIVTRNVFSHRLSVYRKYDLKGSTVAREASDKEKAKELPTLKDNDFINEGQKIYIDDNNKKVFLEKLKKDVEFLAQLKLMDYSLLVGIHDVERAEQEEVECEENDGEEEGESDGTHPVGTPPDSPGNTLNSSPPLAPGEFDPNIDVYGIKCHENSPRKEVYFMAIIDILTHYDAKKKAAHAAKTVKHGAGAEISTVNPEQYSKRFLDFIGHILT
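Single end-point luminescence (ADP-Glo) quantified ADP from PI5P4Kalpha turnover; ATP 5 microM final, 1 h at RT, 0.1% CHAPS and 0.28 mM EGTA in HEPES pH 7.4.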
An asterisk follows results filed as active; u = inconclusive; x = no result shown; [ ] = another dose, or the depositor's remark. Unless noted, the call rests on the fitted dose curve; in most records, active means well fitted curve in the direction sought with a large enough effect; inconclusive means small, poorly fitted or top-dose-only effect, or another doubt; inactive means no such curve, though single readings can be large; an effect the other way counts as inactive or inconclusive.

SMILES	POLH inh	POLB inh	POLK inh	WRN helicase inh	POLI inh	PI5P4K alpha inh
Cc1cccc(-n2c(O)c(/C=C/C=Nc3ccccc3)c(=O)[nH]c2=O)c1	-8%	19%	-16%	-12%	13%	-17
c1cc(CN2CC3(CCNCC3)C2)ccn1	x	x	-4%[60.1 µM]	x	x	x
O=c1[nH]c(=O)n(Cc2ccco2)c(O)c1C=NCCN1CCOCC1	10µM*	8%	-24%	-20%	u	-20
CC(=O)Nc1cc(Cl)c(N=Cc2ccc(O)cc2O)cc1Cl	79µM*	10µM*	-8%[60.1 µM]	-18%	u	u
CCOc1ccc(/C=C2/C(=O)NC(=O)N(CCc3ccc(F)cc3)C2=O)cc1	-6%	-6%	-8%	-18%	-10%	-55*
COc1cc(/C=C2\C(=O)NC(=O)N(c3ccccc3)C2=O)cc(OC)c1OC	6%	3%	-2%	50µM*	6%	u
Cc1ccc(N2C(=O)NC(=O)/C(=C\c3cnc(-c4ccccc4)nc3)C2=O)cc1	-7%	3%	-7%	u	-3%	u
CC/C(=N\NC(=O)c1ccccc1O)c1c(O)n(C2CCCCC2)c(=O)[nH]c1=O	-13%	0%	-4%	-9%	12%	-74*
Nc1c([N+](=O)[O-])ccc(Oc2ccccc2)c1Cl	x	x	2%[60.1 µM]	x	x	x
COc1cc2c(cc1OC)-c1c(OC)c(OC)cc3c1[C@H](C2)[N+](C)(C)CC3	-1%	50µM*	-35%	-7%	u	-3
C=C1C(=O)OC2CC3(C)OC3CCC(C)=CC(OC(C)=O)C12 (centres undefined)	-14%	x	-2%	-3%	5%	-7
COc1cc(C=C2C(=O)NC(=O)NC2=O)ccc1O	11%	1%	6%	0%	-17%	-29
CN1CCN(S(=O)(=O)c2cccc(C(=O)N3CCN(c4ccccc4F)CC3)c2)CC1	-21%	x	-10%	-10%	u	-20
O=C(O)c1ccc2c(c1)C1C(Cl)C(Sc3ccccc3[N+](=O)[O-])CC1C(c1cccc([N+](=O)[O-])c1)N2 (centres undefined)	22µM*	u	50µM*	u	u	u
O=C1NC(=S)SC1=Cc1ccc(N(CCCl)CCCl)cc1	79µM*	x	u	-17%	16µM*	-72*
COc1ccc(/C=C2/C(=O)NC(=O)N(c3ccc(C)c(C)c3)C2=O)cc1CN1C(=O)c2ccccc2C1=O	-8%	-14%	-12%	40µM*	142%	-66*
Nc1c(C(=O)Nc2ccc(Br)cc2F)sc2nc3c(cc12)N1CCC3CC1	-8%	1%	-18%	x	9%	x
CCS(=O)(=O)N1N=C(c2cccc(NS(C)(=O)=O)c2)CC1c1ccccc1 (centres undefined)	45µM*	32µM*	-2%	50µM*	34%	5
CN1CCN(c2nc3ccccn3c(=O)c2C=C2C(=O)N(C)C(=O)N(C)C2=O)CC1	2%	-3%	-5%	-10%	17%	1
COc1cc2c3c(c1OC)-c1cc(O)ccc1CC3NCC2 (centres undefined)	-4%	-24%	-12%	0%	-14%	-6
Cc1ccc(N2C(=O)NC(=O)/C(=C\c3cn(CC(=O)O)c4ccccc34)C2=O)cc1	u	0%	-3%	-10%[11.6 µM]	32µM*	-5
NS(=O)(=O)c1ccc(-c2ccc(C=C3C(=O)NC(=O)NC3=O)o2)cc1	18%	18%	-18%	-24%[11.6 µM]	u	-64*
CN1C(=O)C(Cc2ccc(OCc3ccccc3)cc2)C(=O)N(C)C1=O	-6%	-1%	7%	9%	44%	-6
O=[N+]([O-])c1cccc(C2N3CCCN23)c1 (centres undefined)	-17%	91%	-1%	3%	17%	1
O=C(Oc1ccccc1)N1CCC[C@@]2(CCN(Cc3nccs3)C2)C1	x	x	-11%[60.1 µM]	x	x	x
SMILES	POLH inh	POLB inh	POLK inh	WRN helicase inh	POLI inh	PI5P4K alpha inh
S=c1[nH]nc(-c2ccco2)n1Cc1ccccc1	-8%	32µM*	-1%	1%	21%	4
O=C1NC(=O)N(c2ccccc2)C(=O)/C1=C\C=C\c1ccccc1	u	u	-11%	32µM*	u	u
CCc1ccccc1N1C(=O)NC(=O)/C(=C\c2cc(C)n(C)c2C)C1=O	-8%	8%	-6%	-13%	51%	-1
O=c1[nH]c(=S)[nH]c(O)c1N=Nc1cc(S(=O)(=O)Nc2ccc(Cl)cc2)ccc1Cl	79µM*	x	-25%	-7%	u	-59*
CC(C)(C)OC(=O)N1CC[C@H]1COc1cnc[c]([Sn]([CH3])([CH3])[CH3])c1	x	x	-7%[12 µM]	x	x	x
O=C(O)COc1ccc(Br)cc1C(c1c(C(=O)O)[nH]c2ccccc12)c1c(C(=O)O)[nH]c2ccccc12	89µM*	10%	u	-18%	u	-8
Cc1ccccc1NC(=O)CCl	0%	-2%	7%	-9%	-13%	-1
COP(=S)(OC)Oc1ccc(Sc2ccc(OP(=S)(OC)OC)cc2)cc1	-12%	x	-7%	-11%	-15%	-64*
Cc1ccccc1-n1c(O)c(/C=C/C=Nc2ccccc2)c(=O)[nH]c1=O	u	-3%	-14%	u	79µM*	u
CCN(CC)C(=O)c1ccc2c(c1)C1C(Cl)C(Sc3ccccc3[N+](=O)[O-])CC1C(C(=O)O)N2 (centres undefined)	18µM*	50µM*	u	-27%	u	-59*
Cn1c(O)c(/C=C/C=Nc2ccccc2)c(=O)n(C)c1=S	u	25µM*	u	32µM*	79µM*	-30
CCOC(=O)CSCCOc1ccc(C=C2C(=O)NC(=O)NC2=O)cc1OC	2%	0%	-9%	u	16%	u
COc1ccc(CN2C(=O)NC(=O)/C(=C/c3cc(OC)c(OC)c(OC)c3)C2=O)cc1	1%	-2%	-7%	45µM*	21%	-51*
CCCC[C@@H](C)[C@@H](OC(=O)C[C@@H](CC(=O)O)C(=O)O)[C@H](C[C@@H](C)C[C@H](O)CCCC[C@@H](O)C[C@H](O)[C@H](C)N)OC(=O)C[C@H](CC(=O)O)C(=O)O	x	x	5%[19.4 µM]	x	x	x
CCOc1ccc(NC(=O)c2ccc(NC(=O)COC(=O)Cc3ccccc3)cc2)cc1	-14%	22µM*	-9%	-22%[57.1 µM]	u	-17
COc1cc(/C=C2\C(=O)NC(=O)N(c3ccc(C)cc3)C2=O)cc(OC)c1O	-8%	7%	-4%[60.1 µM]	-7%	u	-23
Cc1cc(C=C2C(=O)NC(=S)NC2=O)c(C)n1-c1ccc2c(c1)OCO2	20µM*	89µM*	79µM*	u	20µM*	-72*
CCN1C(=O)C(=C2C=C(C)OC(C)=C2)C(=O)N(CC)C1=S	-9%	-10%	-3%[60.1 µM]	1%	-6%	2
O=C1NC(=O)N(c2ccc(Br)cc2)C(=O)/C1=C/c1ccsc1	-10%	7%	-17%	1%	-13%	-28
Cc1cc(/C=C2/C(=O)NC(=O)N(Cc3ccco3)C2=O)c(C)n1-c1ccccc1O	50µM*	28µM*	-33%	-11%[11.6 µM]	45µM*	u
